Source: PubChem BioAssay
Most compounds without a hit are left out; they make up all but 11% or so of the library.
HttQ103 aggreg – inhibitors of mutant huntingtin aggregate formation in PC12 cells. PC12 HttQ103-GFP aggregates, Acumen cytometry, 40 h. Potency, µM (highest dose often 46.1 µM), for inactives: top-dose activity change, negative = inhibition, usual class: inhibitors. 220,000 compounds, 1.1% hits; note: potency is the fitted concentration of half-maximal effect; % is set by controls: 0 for no effect and ±100 for the full control effect; nearly all actives have a fitted effect of over 60% in size
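Inducible Q103 Huntingtin exon 1–GFP PC12 line, 1500 cells/well in phenol red free DMEM with 5% equine and 5% calf serum. Tebufenozide 100 nM induced expression; compounds titrated; aggregates quantified by cytometry.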
CBFb RUNX1 block – blocks binding between human CBF-beta and RUNX1. AID 1477. 230,000 tested, under 10 active. Potency, µM (highest dose often 59.8 µM), for inactives: at the top dose activity, negative = inhibition, most hits filed as inhibitors. AlphaScreen CBFb-His/RUNX1-biotin binding, biochemical; note: % of control where 0% means no effect
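AlphaScreen binding: CBFb-His and RUNX1-biotin (30 nM each) preincubated 20 min, compound added for 15 min, then nickel and streptavidin beads for 90 min, all at room temperature. Disruption of the interaction by any mechanism counts as activity.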
PNC assembly inh – blocks assembly of the perinucleolar compartment; activity change (PNC), negative = inhibition, % at 10 µM; 140,000 compounds, 3.1% hits; AID 2417; PC3M PTB-GFP, PNC prevalence imaging, 16 h; stronger effect = lower value;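 active = readout at or below -70, meaning at least 70% loss of cells showing the perinucleolar compartment, a nuclear body marking cancer cells; inconclusive = readout between -30 and a set limit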;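 note: plate controls were DMSO wells for no effect and camptothecin positive control wells for full effect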
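PC3M cells stably expressing PTB-GFP, 750–1000 cells/well, treated 16 h at 37 °C with compound (23 nl of library stock), in duplicate. After paraformaldehyde fixation and Hoechst stain, imaged at 20x; PNC prevalence scored by image analysis.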
HTT ATP protect – cytoprotection in Huntington HTT-Q103 PC12 cell model; 230,000 compounds, 0.14% hits; PC12 HTT-Q103 induced, cytoprotection, ATP luminescence, 40 h; Potency, µM (doses to about 56.4 µM), without a hit: cytoprotection (ATP increase), hits mostly activators; note: potency is the fitted concentration of half-maximal effect; % of control where 0% means no effect; nearly all actives have a fitted effect of over 45% in size
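Readout: ATPlite luminescence (ATP level). Model: stable PC12, inducible Htt exon1 Q103-GFP. Inducer: tebufenozide, 100 nM final. Compounds: dose series. No G418 in medium.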
ALDH1A1 inh – blocks purified human ALDH1A1 activity | Purified ALDH1A1, NADH fluorescence, propionaldehyde substrate | Potency, µM (highest dose often 75.3 µM), for inactives: top-dose activity, negative = inhibition, actives largely listed as inhibitors | 220,000 compounds, 7.3% hits | AID 1030; active = well fitted inhibition curve with a large enough effect, not every such curve was filed as active; inconclusive = small, poorly fitted or top-dose-only effect, or another doubt; inactive = no such curve, though single readings can be large or run the other way;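 note: potency is the fitted concentration of half-maximal effect; plate controls were no enzyme wells and a reference inhibitor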
Target sequence (P00352 whole entry, looked up): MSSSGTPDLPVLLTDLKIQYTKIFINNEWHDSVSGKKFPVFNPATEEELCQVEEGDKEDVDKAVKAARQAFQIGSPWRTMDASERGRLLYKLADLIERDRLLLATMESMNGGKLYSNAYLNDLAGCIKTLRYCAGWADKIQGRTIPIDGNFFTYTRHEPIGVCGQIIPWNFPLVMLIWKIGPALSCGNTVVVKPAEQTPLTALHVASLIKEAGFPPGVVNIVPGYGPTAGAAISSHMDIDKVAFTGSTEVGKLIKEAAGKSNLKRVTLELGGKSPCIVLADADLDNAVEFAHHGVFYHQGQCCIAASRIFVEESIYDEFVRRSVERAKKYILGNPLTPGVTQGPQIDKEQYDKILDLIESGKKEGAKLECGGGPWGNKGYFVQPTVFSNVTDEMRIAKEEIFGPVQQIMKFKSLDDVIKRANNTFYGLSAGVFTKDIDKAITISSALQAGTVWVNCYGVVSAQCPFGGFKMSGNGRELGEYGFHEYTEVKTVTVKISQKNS
HPGD block – inhibitors of human 15-hydroxyprostaglandin dehydrogenase (HPGD) | P15428 | purified HPGD, NADH fluorescence kinetic, PGE2 substrate | Potency, µM, without a hit: at the highest dose activity change, negative = inhibition, most hits filed as inhibitors | 150,000 compounds, 4.3% hits | AID 894; active = well fitted inhibition curve with a large enough effect, not every such curve was filed as active; inconclusive = small, poorly fitted or top-dose-only effect, or another doubt; inactive = no such curve, though single readings can be large or run the other way; note: potency is the fitted concentration of half-maximal effect; % is set by controls: 0 for no effect and ±100 for the full control effect
Target sequence (P15428 whole entry, looked up): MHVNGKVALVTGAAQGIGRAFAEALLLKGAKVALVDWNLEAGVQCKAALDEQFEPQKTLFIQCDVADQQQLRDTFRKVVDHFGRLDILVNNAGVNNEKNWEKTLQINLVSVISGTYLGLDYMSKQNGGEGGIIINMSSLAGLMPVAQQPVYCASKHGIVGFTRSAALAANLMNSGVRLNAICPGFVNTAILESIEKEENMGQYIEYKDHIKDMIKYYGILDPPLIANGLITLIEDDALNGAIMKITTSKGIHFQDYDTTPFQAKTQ
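20 nM HPGD preincubated 15 min at room temperature with compound in 50 mM Tris-HCl pH 8, 0.01% Tween 20. Started with 1 mM NAD+ and 30 uM prostaglandin E2; NADH fluorescence (360/450 nm) read 5 times over 30-s intervals, last minus first.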
The depositor's hits bear a star; ? = inconclusive; nt = no result given; [ ] = remark or other dose. Unless noted, calls come from the whole dose curve; as a rule, active = well fitted curve in the direction sought with a large enough effect; inconclusive = small, poorly fitted or top-dose-only effect, or another doubt; inactive = no such curve, though single readings can be large; an effect the other way counts as inactive or inconclusive.

SMILES	HttQ103 aggreg	CBFb RUNX1 block	PNC assembly inh	HTT ATP protect	ALDH1A1 inh	HPGD block
COc1ccc2c(c1OC)C(=O)OC2CC(=O)c1ccc(N(C)C)cc1 (centres undefined)	-4%	1%	6	5%	-10%	-11%
CCCCC[C@H](O)/C=C/C=C/C=C/[C@H](O)C/C=C\CCCC(=O)O	nt	11%	nt	-6%	4%	-1%
Cc1ccc(-c2nn(C)c(=O)c3ccccc23)cc1S(=O)(=O)N1CCOCC1	?	14%	-7	-12%[10 µM]	1%	14µM*
O=[N+]([O-])c1ccc(N/N=C/c2sc(N3CCOCC3)nc2-c2ccccc2)c(S(=O)(=O)Nc2ccc(Cl)cc2)c1	3.5µM*	6%	nt	-64%	-4%	nt
COc1ccc(CNC(=O)c2ccccc2[N+](=O)[O-])cc1	12%	2%	59	-8%	11%	11µM*
CCC(=O)O[C@@H](OP(=O)(CCCCc1ccccc1)CC(=O)N1C[C@H](C2CCCCC2)C[C@H]1C(=O)O)C(C)C (some centres undefined)	2%	nt	nt	14%	nt	nt
O=C(NCCCN1CCOCC1)c1ccc(-n2c(=O)c(=O)[nH]c3ccccc32)cc1	nt	nt	nt	nt	9%	-3%
N#CCCn1c(=S)[nH]c2ccccc21	-9%	-3%	?	-3%	?	14µM*
O=C(CCl)N=c1sccn1Cc1ccc(Cl)cc1Cl	?	3%	nt	-22%	28µM*	nt
O=c1onc2n1-c1cc(Br)ccc1OC2	nt	0%	nt	-10%[1.9 µM]	-5%	5%
CN(C)CCN1C(=O)C(=O)/C(=C(/O)c2ccccc2)C1c1ccccc1F (centres undefined)	14%	0%	?	3%	18µM*	-16%
CC(=O)N1CCc2cc(S(=O)(=O)NC3CCCc4ccccc43)ccc21 (centres undefined)	7.1µM*	4%	44	38%[10 µM]	-4%	-25%
CC(C)=CC(=O)OCC(=O)Nc1cc([N+](=O)[O-])ccc1F	-20%	0%	1	44%[10 µM]	8%	-4%
c1ccc(OCc2nc3c4c(ncn3n2)-c2ccccc2CC42CCCC2)cc1	-30%	-3%	-125*	-25%[10 µM]	?	-30%
CCOC(=O)N1CCC(N2CCN(S(=O)(=O)c3ccc(Cl)cc3)CC2)CC1	-20%	1%	9	30%	14µM*	-13%
CN(C)CC[C@@](O)(c1ccccc1)c1ccccc1Cl	3%	nt	nt	-2%	nt	nt
O=C(NCCNc1nccc(C(F)(F)F)n1)c1cccs1	-3%[9.22 µM]	3%	nt	7%[10 µM]	nt	nt
O=C(O)C1CCc2sc3[nH]c(=S)n(-c4ccccc4)c(=O)c3c21 (centres undefined)	-8%[9.22 µM]	-6%	nt	0%[10 µM]	nt	nt
COc1ccc(COn2c(=O)c(C)[n+]([O-])c3ccccc32)cc1OC	0%	-5%	-111*	10%	?	-10%
Clc1ccc(C2=NN=C3COc4ccccc4N3C2)cc1	-2%	4%	47	14%[10 µM]	6%	20µM*
O=C(N1CCN(c2ccccc2F)CC1)C12CC3CC(CC(C3)C1)C2	15%	6%	-16	-17%[10 µM]	-27%	-16%
C[C@H]1C=CC(=O)C[C@H]1c1c(F)cccc1Cl	nt	3%	nt	nt	nt	nt
C/C(=C\C(=O)c1ccncc1)Nc1ccccc1O	-17%	-3%	-2	1%	2%	14µM*
CCCC(=O)O[C@]1(C(=O)COC(C)=O)CC[C@H]2C3C[C@H](F)C4=CC(=O)C=CC4(C)[C@@]3(F)[C@@H](O)CC21C (some centres undefined)	8%	nt	nt	7%	nt	nt
CCS(=O)(=O)c1ccc(Sc2nncn2C)c([N+](=O)[O-])c1	11µM*	11%	nt	-165%	22µM*	nt
SMILES	HttQ103 aggreg	CBFb RUNX1 block	PNC assembly inh	HTT ATP protect	ALDH1A1 inh	HPGD block
FC(F)(F)c1cc(CN2CCC3(CCNCC3)CC2)cc(C(F)(F)F)c1	nt	nt	nt	-17%	-6%	-8%
COc1cccc(Nc2ncc3nc(C)c(=O)n(Cc4cccs4)c3n2)c1	nt	nt	nt	-8%	?	nt
N#C/C(=N\Nc1ccc(S(=O)(=O)N2CCOCC2)cc1)C(N)=S	5%[9.22 µM]	-5%	nt	5%[10 µM]	3.2µM*	nt
CCc1cccc(CC)c1NC(=O)c1cccc(NC(=O)c2ccccc2)c1	3%	-1%	28	0%[10 µM]	5%	-1%
CCCNC(=O)COC(=O)c1ccc(S(=O)(=O)N2CCCC2)cc1	12%	4%	nt	-36%	-3%	nt
O=C(c1ccccc1)N1CCN(S(=O)(=O)N2CCCCC2)CC1	-19%	9%	?	9%	-1%	-4%
Cn1cc(Cl)c(C(=O)N/N=C/c2ccc(OS(=O)(=O)c3ccccc3)cc2)n1	20%	-4%	-100*	21%[10 µM]	?	?
CCOC(=O)CSc1nnc(CNC(=O)c2ccc(OC)cc2)n1Cc1ccccc1	-15%	4%	13	6%	-7%	-7%
COc1ccc(NS(=O)(=O)c2ccc(N3CCCC3)c(NC(=S)Nc3cccc(S(=O)(=O)N(C)C)c3)c2)cc1	-16%	-23%	?	10%[10 µM]	3.2µM*	3.2µM*
COc1cccc(Nc2ncc3ncc(=O)n(CCc4ccccc4)c3n2)c1	nt	nt	nt	-2%	9%	nt
c1ccc(CNc2cc(-c3cccnc3)ncn2)cc1	nt	nt	nt	15%	?	nt
Cc1ccc(Nc2nnc(-c3ccc4c(c3)OCO4)o2)c(C)c1	-9%[9.22 µM]	7%	nt	-4%[10 µM]	19µM*	?
c1ccc(OCc2nnc3n2N=C(c2ccccc2)CS3)cc1	4%	5%	nt	7%	10µM*	nt
Fc1ccc(NC(=S)NNc2ncc(C(F)(F)F)cc2Cl)c(F)c1	7.9µM*	-3%	nt	-96%	4.5µM*	nt
COc1ccccc1NC(=O)c1cc2ccc(O)cc2o/c1=N\O	13%	1%	0	-46%	-9%	-17%
N/C(=N\OS(=O)(=O)c1ccccc1)c1ccncc1	4%	-1%	-19	-28%	2%	-6%
CC(C)OCCCNC(=S)NNC(=O)C(c1ccccc1)c1ccccc1	-2%[9.22 µM]	0%	nt	?	-1%	nt
O=c1c(O)c(-c2cccs2)oc2ccccc12	11µM*	19%	12	17%[10 µM]	-14%	-28%
Cc1ccc(S(=O)(=O)CC(=O)c2cc(C)c(O)c(C)c2)cc1	5%	-14%	nt	-7%	1.8µM*	nt
CCC(=O)NC(=S)Nc1ccc(S(=O)(=O)N2CCN(C)CC2)cc1	4%	4%	?	nt	6%	-4%
